PubChem BioAssay
Calls of active or inactive are those of the source.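 Rule for the calls, unless noted: active = NADPH fluorescence slope more negative than the mean of all samples by about 3 SD, 99.7% confidence; inactive = the rest.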

Tests used:
[1] = inhibitors of TNFa-induced NFkB p65 translocation, primary screen, imaging, HUVEC, MLSMR starter and 10KST1 sets (AID 438;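 active = inhibition above 20% together with a positive visual image hit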;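 note: compound added about 3h40 before a 20 min TNFalpha stimulation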;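 for inhibition: signal is the nuclear over cytoplasmic p65 intensity ratio per well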); conditions: HUVEC TNFa-induced p65 nuclear translocation; cell count: measured here: nuclei count (cytotoxicity indicator), at 2.08 µM; inhibition: at 2 µM, stronger effect = higher value, 0% TNFa-plus-vehicle, 100% no-TNFa wells
[2] = reduction of polyQ htt aggregates in cells – imaging, exon1htt(103Q)mCFP cells, high-content imaging, primary screen (AID 483;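 active = visual image review flags a hit and inhibition of aggregation exceeds 20%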;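 note: compound exposure lasted 3 days before fixation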;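 for nuclei count: percent of the per-plate median nuclei count of sample wells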); conditions: exon1htt(103Q)mCFP cell line, aggregate imaging, at 2 µM; inhibition of aggregation: stronger effect = higher value; nuclei count: measured here: cell count, toxicity
[3] = endothelial E-selectin expression blockers – imaging, HUVEC, immunofluorescence, MLSMR starter and 10KST1 sets, primary screen (AID 487;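 active = visually confirmed hit in the image check and inhibition above 20%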;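 for inhibition: signal is fraction of cell area covered by stained E-selectin grains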;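 for nuclei count: 100% = median nuclei count of all wells on the same plate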); conditions: HUVEC TNFalpha-induced E-selectin immunofluorescence imaging, at 2 µM; inhibition: stronger effect = higher value; nuclei count: measured here: cell number, toxicity
[4] = molecular target: Voltage-gated potassium channel subunit beta-2 (Rattus norvegicus) (UniProt P62483); experiment: inhibitors of rat Kvbeta2 reductase activity – biochemical, NADPH fluorescence, primary screen (AID 622;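 active = fluorescence slope higher than the sample average by over 3 SD, cut at about -0.22 in these data, passing the limit was not always enough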;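 note: slope of raw intensity against log time taken from 70 to 1610 s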); conditions: recombinant KvBeta, 4-cyanobenzaldehyde reduction, at 10 µM, stronger effect = higher value
[5] = molecular target: Voltage-gated potassium channel subunit beta-2 (Rattus norvegicus) (UniProt P62483); experiment: enhancers of rat Kvbeta2 NADPH turnover – biochemical, NADPH fluorescence, primary screen (AID 623); conditions: Recombinant KvBeta, NADPH fluorescence decrease slope, 10 min; at 10 µM; stronger effect = lower value;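 note: fluorescence intensity change per second fitted from 20 to 320 s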
[6] = molecular target: Alpha-2C adrenergic receptor (Homo sapiens) (UniProt P18825); experiment: compounds altering alpha2C-coupled GIRK flux – cell-based, HEK293 alpha2C/GIRK1/2, thallium flux, primary screen (AID 624;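 active = fluorescence slope after compound addition differing from the mean of all screened samples at 99.7% confidence, in either direction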;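 note: slope of fluorescence ratio to pre-addition baseline per second over 15 to 24 s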); conditions: thallium flux BTC fluorescence, at 10 µM, actives lie on both sides
[7] = blockers of RIG-like receptor reporter activation – cell-based, Sendai virus stimulus, luciferase, 10K MLSCN set, TLR/RLR signaling modifier project, primary screen (AID 602276;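 active = inhibition at or above 50% at 10 µM; inactive = inhibition below 50%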;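 note: firefly luciferase from ISG56 promoter only with Renilla not read in this screen; 0% = Sendai virus plus DMSO and 100% = medium plus DMSO without virus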); conditions: HEK293 RL24 IRF3 luciferase reporter, at 10 µM, stronger effect = higher value
[8] = TLR3 IRF3 reporter activation blockers – cell-based, poly I:C stimulus, luciferase, 10K MLSCN set, primary screen (AID 602277;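 active = inhibition of the reporter signal at or above 50%; inactive = inhibition below 50%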); conditions: HEK293-TLR3 RL24 IRF3 luciferase reporter, at 10 µM, stronger effect = higher value

Sequence of Alpha-2C adrenergic receptor (Homo sapiens) (P18825 whole entry, looked up): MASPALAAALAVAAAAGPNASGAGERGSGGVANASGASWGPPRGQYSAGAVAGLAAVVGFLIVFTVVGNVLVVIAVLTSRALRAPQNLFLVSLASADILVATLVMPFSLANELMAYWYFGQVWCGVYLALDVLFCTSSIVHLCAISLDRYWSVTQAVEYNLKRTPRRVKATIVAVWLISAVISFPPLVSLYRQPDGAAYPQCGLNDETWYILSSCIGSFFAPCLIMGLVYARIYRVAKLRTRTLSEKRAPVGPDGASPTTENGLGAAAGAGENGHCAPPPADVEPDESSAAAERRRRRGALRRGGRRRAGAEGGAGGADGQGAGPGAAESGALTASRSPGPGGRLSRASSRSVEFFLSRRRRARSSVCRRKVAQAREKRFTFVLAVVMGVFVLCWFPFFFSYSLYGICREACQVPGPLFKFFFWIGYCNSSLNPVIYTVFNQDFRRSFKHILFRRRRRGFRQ
Sequence of Voltage-gated potassium channel subunit beta-2 (Rattus norvegicus) (P62483 whole entry, looked up): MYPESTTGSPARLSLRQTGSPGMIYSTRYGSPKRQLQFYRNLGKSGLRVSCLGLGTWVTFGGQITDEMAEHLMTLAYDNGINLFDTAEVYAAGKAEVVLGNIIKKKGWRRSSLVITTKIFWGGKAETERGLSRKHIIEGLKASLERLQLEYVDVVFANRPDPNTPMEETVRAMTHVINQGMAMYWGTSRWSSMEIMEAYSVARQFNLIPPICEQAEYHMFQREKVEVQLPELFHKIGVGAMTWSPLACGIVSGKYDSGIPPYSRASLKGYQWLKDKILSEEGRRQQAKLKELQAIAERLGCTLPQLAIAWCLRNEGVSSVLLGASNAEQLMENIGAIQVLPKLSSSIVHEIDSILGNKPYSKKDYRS

Row | SMILES | cell count [1] | inhibition [1] | inhibition of aggregation [2] | nuclei count [2] | inhibition [3] | nuclei count [3] | fluorescence slope [4] | NADPH fluorescence slope [5] | slope [6] | inhibition [7] | inhibition [8]
1 | Cc1c(C(=O)OC2CCCCC2)[nH]c2c1C(=O)CC(C)(C)C2 | 342 | -8.9% (inactive) | -22% (inactive) | 108% | 14.6% (inactive) | 68.9% | -0.407 (inactive) | -9.3e-06 (inactive) | 0.00193 (inactive) | -3% (inactive) | -13.3% (inactive)
2 | CCc1ccccc1NC(=O)c1cnc2n(c1=O)CCS2 | 582 | -3.9% (inactive) | -4.9% (inactive) | 94.6% | -4.7% (inactive) | 117% | -0.494 (inactive) | -1.7e-05 (inactive) | 0.00691 (inactive) | 12.7% (inactive) | -13.2% (inactive)
3 | Cn1c(=O)[nH]c(=O)c2c1nc(NCCCn1ccnc1)n2Cc1cccc(Br)c1 | 663 | -12.9% (inactive) | 8.6% (inactive) | 68.9% | -53.6% (inactive) | 112% | -0.403 (inactive) | -2.8e-05 (inactive) | 0.006 (inactive) | 16.8% (inactive) | 26.1% (inactive)
4 | O=C(COc1ccccc1F)NC1CC1 | 235 | -13% (inactive) | 14.4% (inactive) | 92.8% | 19.9% (inactive) | 100% | -0.395 (inactive) | -4.8e-05 (inactive) | 0.0037 (inactive) | -0.955% (inactive) | 11% (inactive)
5 | COc1ccc(C)cc1NCc1cccc(OC)c1OC | 335 | -7% (inactive) | 7% (inactive) | 111% | -41.1% (inactive) | 110% | -0.496 (inactive) | -2.7e-05 (inactive) | 0.00476 (inactive) | -7.74% (inactive) | 24.1% (inactive)
6 | COc1cc2c(cc1OC)-c1nnc(C)n1C1(CCCC1)C2 | 849 | 2.9% (inactive) | -14.8% (inactive) | 132% | -70.9% (inactive) | 120% | -0.606 (inactive) | 3.2e-05 (inactive) | 0.00696 (inactive) | 10.3% (inactive) | 1.68% (inactive)
7 | Cc1nn(C)c(C)c1CNC(=O)c1cc2n(n1)C(C(F)(F)F)CC(c1cccs1)N2 (stereo not drawn) | 565 | 1.9% (inactive) | -16.5% (inactive) | 95.1% | -65% (inactive) | 115% | -0.583 (inactive) | -6.9e-05 (inactive) | 0.00578 (inactive) | -2.09% (inactive) | -24.4% (inactive)
8 | COc1ccccc1CC(=O)NCc1ccc2c(c1)OCO2 | 372 | -0.6% (inactive) | -2.1% (inactive) | 101% | -81% (inactive) | 114% | -0.392 (inactive) | -5.4e-05 (inactive) | 0.00532 (inactive) | 7.81% (inactive) | -10.6% (inactive)
9 | O=C(CCCC(=O)OCC(=O)NC1CCCC1)Nc1ccccn1 | 463 | 2.6% (inactive) | 1.1% (inactive) | 113% | -130% (inactive) | 179% | -0.6 (inactive) | -4.5e-05 (inactive) | 0.00354 (inactive) | 14% (inactive) | 17.5% (inactive)
10 | COc1ccc(C(c2nnnn2C2CCCC2)N2CCC(C)CC2)c(OC)c1 (stereo not drawn) | 584 | -7.1% (inactive) | -6.5% (inactive) | 102% | -5.7% (inactive) | 109% | -0.571 (inactive) | 1.2e-05 (inactive) | 0.005 (inactive) | 2.52% (inactive) | 3.27% (inactive)
11 | COc1ccccc1N1CCN(C(=O)N2CCOCC2)CC1 | 683 | -8.1% (inactive) | -2.9% (inactive) | 100% | -80.8% (inactive) | 107% | -0.417 (inactive) | -6.2e-05 (inactive) | 0.00512 (inactive) | 19% (inactive) | 26.2% (inactive)
12 | COc1ccccc1NC(=O)CSC1CC(=O)N(c2ccc3c(c2)OCO3)C1=O (stereo not drawn) | 685 | -3.4% (inactive) | -2.5% (inactive) | 95.7% | -109% (inactive) | 122% | -0.622 (inactive) | 2.7e-05 (inactive) | 0.00433 (inactive) | 17.9% (inactive) | 21.8% (inactive)
13 | COc1ccc(CN(C2CCCC2)S(=O)(=O)c2ccc(-n3cnnn3)cc2)cc1OC | 527 | -5.8% (inactive) | -15% (inactive) | 115% | -39.4% (inactive) | 124% | -0.57 (inactive) | -1.6e-05 (inactive) | 0.00406 (inactive) | 15.1% (inactive) | 18.9% (inactive)
14 | O=C(c1cc2n(n1)C(C(F)(F)F)CC(c1ccc(Cl)cc1)N2)N1CCCC1 (stereo not drawn) | 259 | -5.8% (inactive) | -22.3% (inactive) | 112% | -9.7% (inactive) | 102% | -0.322 (inactive) | 4.7e-06 (inactive) | 0.00413 (inactive) | 14.3% (inactive) | 16.5% (inactive)
15 | COc1cc(C2NC(=O)NC(C)=C2C(=O)OCC2CCCO2)ccc1O (stereo not drawn) | 401 | 1.8% (inactive) | -5.3% (inactive) | 112% | -105% (inactive) | 114% | -0.489 (inactive) | -3.4e-05 (inactive) | 0.00604 (inactive) | 1.44% (inactive) | 24.7% (inactive)
16 | COc1cccc(C2CC(=O)Nc3cc4c(cc32)OCCO4)c1OC(C)C (stereo not drawn) | 556 | 1.9% (inactive) | 7.2% (inactive) | 119% | -18.7% (inactive) | 104% | -0.497 (inactive) | -6e-05 (inactive) | 0.00619 (inactive) | 9.49% (inactive) | 17.8% (inactive)
17 | Cc1nc2cc(N3CCCCC3)c(NC(=O)c3cccnc3)cc2c(=O)n1Cc1ccccc1 | 751 | -10.1% (inactive) | 1.2% (inactive) | 93.3% | -2% (inactive) | 99.1% | -0.167 (inactive) | 2.6e-06 (inactive) | 0.00435 (inactive) | -3.36% (inactive) | -14% (inactive)
18 | COc1cc(C(=O)NCCc2ccc3c(c2)OCCO3)ccc1OCC(=O)N1CCOCC1 | 632 | 2.4% (inactive) | 11.3% (inactive) | 87.3% | -76.6% (inactive) | 96.6% | -0.298 (inactive) | -5.4e-05 (inactive) | 0.00507 (inactive) | 14.7% (inactive) | 15.3% (inactive)
19 | CCOc1ccc(OCC)c(NC(=O)C2CCN(c3ncccn3)CC2)c1 | 588 | -14.2% (inactive) | 10.9% (inactive) | 103% | -43.7% (inactive) | 113% | -0.421 (inactive) | -5.1e-05 (inactive) | 0.0054 (inactive) | 8.17% (inactive) | 11.1% (inactive)
20 | COc1ccc(-c2nc(C#N)c(N3CCOCC3)o2)cc1OC | 257 | -4.8% (inactive) | 30.6% (active) | 92.9% | -16.3% (inactive) | 98.5% | -0.341 (inactive) | -1.9e-05 (inactive) | 0.00341 (inactive) | 9.75% (inactive) | -1.53% (inactive)
21 | Cc1cnc(SCCc2ccncc2)nc1C | 650 | -17% (inactive) | -22.1% (inactive) | 116% | -103% (inactive) | 101% | -0.278 (inactive) | -1.1e-05 (inactive) | 0.00606 (inactive) | 6.48% (inactive) | -3.71% (inactive)
22 | CCOc1ccc(-c2nc(N)ncc2-c2ccccc2)c(O)c1 | 399 | 2% (inactive) | -4.3% (inactive) | 114% | -32.6% (inactive) | 67.7% | -0.581 (inactive) | -3.6e-05 (inactive) | 0.00545 (inactive) | -1.82% (inactive) | -1.28% (inactive)
23 | Nc1nc(N2CCCCC2)nc(N(c2ccccc2)c2ccccc2)n1 | 710 | -2.9% (inactive) | 23.2% (inactive) | 88% | -33% (inactive) | 91.6% | -0.544 (inactive) | -5.4e-05 (inactive) | 0.00708 (inactive) | 10.2% (inactive) | 34.4% (inactive)
24 | CC1CC(C)CN(CCCNC(=O)c2ccc3c(c2)NC(=O)C(N2CCCCC2)S3)C1 (stereo not drawn) | 395 | -7.7% (inactive) | -6.5% (inactive) | 101% | -14.9% (inactive) | 113% | -0.317 (inactive) | 6.4e-06 (inactive) | 0.00531 (inactive) | -18.6% (inactive) | -14.5% (inactive)
25 | CCOC(=O)CSc1nc2cccnc2n1-c1ccc(F)cc1 | 328 | -0.2% (inactive) | -28% (inactive) | 110% | -26.8% (inactive) | 111% | -0.444 (inactive) | -1.6e-05 (inactive) | 0.0064 (inactive) | -4.88% (inactive) | 2.83% (inactive)
26 | CCn1cc(C(=O)NC2CCc3ccccc32)c(=O)c2ccc(C)nc21 (stereo not drawn) | 727 | -2.2% (inactive) | -0.4% (inactive) | 100% | -37% (inactive) | 110% | -0.559 (inactive) | 2.4e-05 (inactive) | 0.00594 (inactive) | 7.46% (inactive) | 13.4% (inactive)
27 | c1ccc(-n2ncc3c(N4CCCCC4)ncnc32)cc1 | 655 | -3.9% (inactive) | -2.1% (inactive) | 108% | -21.5% (inactive) | 118% | -0.574 (inactive) | -3.8e-05 (inactive) | 0.0073 (inactive) | 49.8% (inactive) | 10.6% (inactive)
28 | Nn1c(SCC(=O)Nc2ccc(Oc3ccccc3)cc2)nnc1C1CC1 | 331 | -12.3% (inactive) | 17.5% (inactive) | 91.2% | -57.3% (inactive) | 132% | -0.378 (inactive) | 1.7e-05 (inactive) | 0.00645 (inactive) | -8.58% (inactive) | -16% (inactive)
